NPC1 prom act = NPC1 promoter activation | Potency, µM (titrated, usually from 9.22 µM), for inactives: top-dose activation, actives largely listed as activators | 2.4% of 320,000 active | Huh7 NPC1 promoter luciferase reporter, 24 h; further: % of control where 0% means no effect; nearly all actives have a fitted effect of over 60% in size
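Luminescence read-out of NPC1 promoter-driven luciferase in stably transfected Huh7 cells; compounds delivered in DMSO and left 24 h at 37C, 5% CO2, qHTS titration format.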
Rab9 prom act = activates the Rab9 promoter; Huh7 Rab9 promoter-luciferase reporter, luminescence, 24 h; Potency, µM (top dose mostly 9.22 µM), inactives show at the top dose activation, negative = inhibition, hits mostly activators; 2.8% of 320,000 active; further: % of control where 0% means no effect; nearly all actives have a fitted effect of over 60% in size
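Using Huh7 cells stably transfected with Rab9 promoter–luciferase, compounds were incubated 24 h at 37 °C, 5% CO2; luciferase luminescence was read 10 min after reagent addition.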
ELG1 genotoxic = induces genotoxicity in HEK293T cells with luciferase-tagged ELG1. HEK293T ELG1-luciferase reporter, luminescence, 16 h. 1.3% of 330,000 active. Potency, µM (doses to about 46 µM), without a hit: at the top dose activity change, positive = activation, most hits filed as activators; further: % of control where 0% means no effect; nearly all actives have a fitted effect of over 60% in size
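Genotoxic stress is detected as increased luminescence from luciferase-tagged ELG1 in HEK293T cells, measured with ONE-Glo after a 16 hr treatment at 37 °C.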
SMN2 splice up = SMN2 splice variant enhancement | HEK293 SMN2-luciferase splicing reporter, luminescence, 30-36 h | AID 1458 | 2.8% of 210,000 active | Potency, µM (highest dose often 46.1 µM), without a hit: at the top dose activity change, positive = activation, actives largely listed as activators; further: % of control where 0% means no effect; nearly all actives have a fitted effect of over 55% in size
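qHTS luciferase splicing reporter: luminescence rises when SMN2 exon 7 is included in transfected HEK293 cells. Compound exposure lasted 30-36 h at 37C, with 4.5 mM final sodium butyrate as control, followed by a ONE-Glo read.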
FLuc modulator = inhibits or activates purified firefly luciferase, miR-21 counter-screen | P08659 | purified FLuc, Km substrates, luminescence inhibition | Potency, µM (highest dose often 57.5 µM), for inactives: at the top dose activity change, negative = inhibition, most hits filed as inhibitors | 6.9% of 360,000 active | AID 588342;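 further: plate controls were vehicle for no effect and reference inhibitor for full effect; nearly all actives have a fitted effect of over 55% in size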
Target sequence (P08659 whole entry, looked up): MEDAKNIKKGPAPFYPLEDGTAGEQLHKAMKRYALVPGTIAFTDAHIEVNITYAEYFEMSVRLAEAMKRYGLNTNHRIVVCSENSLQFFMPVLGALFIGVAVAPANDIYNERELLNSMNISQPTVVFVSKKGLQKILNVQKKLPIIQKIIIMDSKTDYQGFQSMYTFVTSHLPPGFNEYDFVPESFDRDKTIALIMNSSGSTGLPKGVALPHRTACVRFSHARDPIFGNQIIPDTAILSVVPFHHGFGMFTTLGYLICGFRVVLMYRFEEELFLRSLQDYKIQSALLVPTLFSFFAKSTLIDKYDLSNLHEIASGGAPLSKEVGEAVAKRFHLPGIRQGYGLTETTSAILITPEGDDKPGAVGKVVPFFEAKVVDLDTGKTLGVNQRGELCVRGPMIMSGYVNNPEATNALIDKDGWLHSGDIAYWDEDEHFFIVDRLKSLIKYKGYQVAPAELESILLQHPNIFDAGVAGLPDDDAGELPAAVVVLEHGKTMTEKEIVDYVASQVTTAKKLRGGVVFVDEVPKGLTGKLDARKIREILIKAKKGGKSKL
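Purified P. pyralis luciferase (10nM final) with 10uM D-luciferin and 10uM ATP (Km levels) in 50mM Tris acetate pH 7.5, 10mM Mg acetate, 0.01% Tween-20, 0.05% BSA; qHTS 6-point titration, ~60 µM downward; luminescence read.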
Numbers without * were called inactive; ? = inconclusive; / = no result shown. Sampled rows, rich in hits. Any-hit rate of the full collection: about 7.4%. The call rests on the fitted dose curve; in most records, active means well fitted curve in the direction sought with a large enough effect; inconclusive means small, poorly fitted or top-dose-only effect, or another doubt; inactive means no such curve, though single readings can be large; an effect the other way counts as inactive or inconclusive. Potency means the concentration at half of the fitted maximal effect.

SMILES	NPC1 prom act	Rab9 prom act	ELG1 genotoxic	SMN2 splice up	FLuc modulator
Cc1cccc(-c2nc(SCC(=O)Nc3ccc4c(c3)OCCO4)c(-c3ccccc3)[nH]2)c1	/	/	/	-41%	8.5µM*
COc1ccc(C(=O)N/N=C(/C)c2cccc(NC(=O)c3ccccc3F)c2)cc1	?	24%	6%	/	3.8µM*
COc1cc(/C=C2\C(=O)NN(c3ccccc3)C2=O)ccc1OCC(N)=O	-10%	1%	0%	6%	11µM*
Oc1ccc(N=Nc2ccc3c(c2)OCO3)c2ccccc12	?	3.2µM*	5.2µM*	/	7.6µM*
O=C(c1cc2cc(Br)ccc2[nH]1)N1CCc2ccccc21	5µM*	22%	2%	/	1%
O=c1c2ccccc2nc2sc(Nc3cccc4ccccc34)nn12	/	/	/	/	2%
Cc1[nH]n(-c2cccc(Cl)c2)c(=O)c1C=NCC(C)C	3.2µM*	2.8µM*	21µM*	13µM*	24µM*
Cc1ccc(OCC(=O)Nc2ccc(S(=O)(=O)Nc3ncccn3)cc2)c(C(C)(C)C)c1	/	/	/	-1%	?
CCCCn1c(N)c(N(CCOC)C(=O)c2ccc(-n3c(C)ccc3C)cc2)c(=O)[nH]c1=O	-4%	1%	17%	/	0%
O=C(/C=C\Nc1ccc(Br)cc1)c1cccnc1	1.8µM*	1.3µM*	21µM*	/	0.95µM*
NC(=O)C1CC(=O)N(c2ccc(OCc3c(Cl)cccc3Cl)cc2)C1 (stereo not drawn)	-4%	-18%	1%	/	-18%
Cc1ccc(Nc2nc(N)nc(CSC(=S)N3CCOCC3)n2)cc1	2.8µM*	?	?	?	15µM*
Cc1ccc(-c2nc(-c3nccc4ccccc34)oc2-c2ccccc2)cc1	?	3.2µM*	?	3.5µM*	3µM*
CCCCNC(=O)CSc1nc(N)c(C(=O)Nc2ccc(OC)cc2)s1	26%	28%	10%	/	17µM*
NNC(=O)CS(=O)(=O)c1ccc(Cl)cc1	1%	-2%	1%	/	2%
CN1CCSc2ccc(C(=O)NCc3cccc(F)c3)cc21	-2%	4%	4%	/	-8%
COP(=O)(CC(=O)c1ccccc1)CC(=O)c1ccccc1	-1%	-3%	-1%	-3%	-2%
Cc1ccc(-c2nn(-c3ccccc3)cc2/C=N/NC(=O)c2ccc(Br)o2)cc1	-3%	6%	-14%	-93%	11µM*
CCc1ccc(-c2ccc(C(=O)O)cc2)nc1	?	3.5µM*	10%	?	8.5µM*
CCOC(=O)c1ccccc1NC(=O)CSc1nc2ncccc2o1	/	/	/	/	0%
O=C(/C=C/c1ccc(Cl)cc1Cl)Nc1ccncc1	29%	27%	?	-4%	3.4µM*
CC(=O)Nc1nnc(SCC(=O)NC2CCCC2)s1	-5%	0%	-10%	/	2%
COc1cccc(NC(=O)n2ncc3c(C)cccc32)c1	0.089µM*	0.32µM*	1.6µM*	/	0.17µM*
CSc1nc2ccc(NC(=O)c3ccccn3)cc2s1	0.45µM*	0.4µM*	0.092µM*	/	0.43µM*
O=C(Nc1ccncc1)c1ccccc1Cl	-1%	-5%	-6%	/	-11%
SMILES	NPC1 prom act	Rab9 prom act	ELG1 genotoxic	SMN2 splice up	FLuc modulator
Cc1ccc(NC(=O)CSc2ncc(S(=O)(=O)c3ccc(C(C)C)cc3)c(=O)[nH]2)cc1C	/	/	/	-3%	?
Cc1nc2sc(C(=O)Nc3ccccc3)c(N)c2c(C)c1[N+](=O)[O-]	3.2µM*	4.5µM*	7.3µM*	?	?
O=C(CCCCCNC(=O)N1CCn2c1nc1ccccc12)NCc1ccc(Cl)cc1	-1%	0%	-3%	/	24µM*
CC(C)c1cc(C(N)=O)c(NC(=O)c2cccc(COc3ccc(Cl)cc3)c2)s1	0.32µM*	2µM*	0.73µM*	1.8µM*	1.5µM*
Cc1ccc(-c2cc(NC(=O)c3cccc(C)c3)on2)cc1	/	/	/	?	-14%
CCOC(=O)N1CCN(c2ncnc3c2cnn3-c2ccc(Cl)cc2)CC1	-3%	-1%	1%	-53%	7%
C#CCNC(=O)/C=C/c1ccc(C)cc1	3.2µM*	4µM*	?	13µM*	11µM*
Cc1nn(C)c(C)c1C(C)NC(=O)c1cc(COc2ccc(F)c(F)c2)on1 (stereo not drawn)	?	?	15%	/	21µM*
O=C(CN1C(=O)c2ccccc2S1(=O)=O)N1CCCCC1	?	2.5µM*	16µM*	/	2%
CCOC(=O)/C(C#N)=C/N=c1ccc(C)cn1C	?	?	?	/	17µM*
COc1ccc(-c2cc3ccc(O)cc3oc2=O)cc1OC	?	1%	?	/	?

Bioassay records as filed in PubChem.
